A selection: hits, their analogues and other compounds. The true share with any hit is near 6.1%.
DRD3 agonist: D3 dopamine receptor (human) agonism; D3R DiscoveRx beta-arrestin cells, luminescence, 90 min; hit rate 0.58% among 410,000; max activation, %; P35462; AID 652048; in the data active = max activation above about 30%; also: 0% is about no effect
Target sequence (P35462 whole entry, looked up): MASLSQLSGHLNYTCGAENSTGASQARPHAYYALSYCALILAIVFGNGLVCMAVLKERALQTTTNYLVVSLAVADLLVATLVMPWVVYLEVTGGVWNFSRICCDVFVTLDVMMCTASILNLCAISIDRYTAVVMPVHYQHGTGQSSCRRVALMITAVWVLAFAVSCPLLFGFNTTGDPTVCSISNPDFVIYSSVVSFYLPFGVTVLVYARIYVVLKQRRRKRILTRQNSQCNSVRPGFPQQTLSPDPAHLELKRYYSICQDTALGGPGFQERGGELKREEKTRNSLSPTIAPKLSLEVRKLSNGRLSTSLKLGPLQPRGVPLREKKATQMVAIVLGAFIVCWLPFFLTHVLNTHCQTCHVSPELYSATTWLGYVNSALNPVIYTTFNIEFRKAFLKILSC
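Agonist-mode cell screen: cells plated at 1500/well and incubated overnight at 37 °C, then exposed to library compounds for 90 min at 37 °C. Detection reagent was added for 30–60 min at room temperature, and luminescence was read.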
D1 PAM: human D1 dopamine receptor positive modulation; hit rate 0.036% among 360,000; potentiation, % at 10 µM; P21728; HEK293 TREx D1 cells, calcium flux, dopamine EC20 potentiation; AID 504651; in the data active = potentiation above about 30%; also: 0% is about no effect
DRD3 antagonist: D3 dopamine receptor (human) antagonism. P35462. D3R cells, DiscoveRx beta-arrestin luminescence, antagonist mode; hits give low values. max response, negative = inhibition, %. hit rate 2.5% among 360,000; in the data active = max response below about -50%; also: % is scaled to controls: 0 for no effect and ±100 for the full control effect
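Cells expressing the human receptor were seeded at 1500 cells/well, incubated overnight at 37 degrees C in 5% CO2, then exposed to library compounds with dopamine controls for 90 minutes at 37 degrees C before luminescent detection.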
D1 ag: activates the human D1 dopamine receptor; P21728; HEK293 T-REx D1 cells, calcium flux, agonist mode; activation, % at 2 µM; hit rate 1% among 360,000; in the data active = activation above about 30%; also: 0% is about no effect
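Inducible HEK293 T-REx D1 cells, force-coupled to calcium signalling, were plated at 4000 cells/well with tetracycline and held overnight at 30 C. After no-wash calcium dye loading, compound-evoked calcium rise over 180 s flagged agonists.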
D1 antagonist: antagonists of human D1 dopamine receptor; P21728; HEK293 TREx D1 cells, calcium flux, dopamine EC80; hits give low values; activity change, negative = inhibition, % at 10 µM; hit rate 3.2% among 360,000; AID 504652; in the data active = activity change below about -30%; also: % is scaled to controls: 0 for no effect and ±100 for the full control effect
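Cells carrying a force-coupled, tetracycline-inducible human D1 receptor report calcium flux. Each well gets a 10 s baseline, compound with 180 s monitoring, then an EC80 dopamine stimulus with a second 180 s kinetic read.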
The depositor's hits bear a star; ? = inconclusive; · = not tested or not shown; ! = not active in a repeat.

SMILES	DRD3 agonist	D1 PAM	DRD3 antagonist	D1 ag	D1 antagonist
COc1ccc(NC(=O)C(C)N2C(=O)c3ccccc3S2(=O)=O)c(OC)c1 (stereo not given)	-21	-3	8	6	-17
O=C(COC(=O)c1cccnc1Nc1ccccc1F)NCCN1C(=O)CSC1=O	-2	-4	-57*	1	5
N#C/C(=C(/O)c1ccco1)c1nc2ccccc2s1	5	-4	?	10	2
O=C(C[C@H]1C/C=C\C[C@H](Cc2ccc(F)cc2)C(=O)O[C@@H](c2ccccc2)CNC1=O)N[C@H](CO)Cc1ccccc1	43*	·	20	·	·
CCCCNC(=S)Nc1ccc(C(F)(F)F)cc1	-4	-6	19	22	-33*
CC(C(=O)c1ccccc1)[n+]1cccc(Br)c1 (stereo not given)	-5	0	-71*	3	2
C[C@H](CO)N1C[C@H](C)[C@@H](CN(C)CC2CCCCC2)Oc2c(NC(=O)C3CC3)cccc2C1=O	-2	·	10	·	·
Cc1ccc2nc(Nc3nc(=O)c4ccccc4n3C)nc(C)c2c1	·	-5	·	158*	-23
COc1ccc(N=C2C(=O)Nc3ccccc32)cc1	-43	-3	?	1	2
COc1ccc(S(=O)(=O)N2CCCCC2)cc1-n1cnnn1	-5	-6	-6	3	-2
CCCSS/C(CCO)=C(\C)N(C=O)Cc1cnc(C)nc1N	0	·	·	·	·
CC1=C(/C=C/C(C)=C/C=C/C(C)=C/C=C/C=C(C)/C=C/C=C(C)/C=C/C2=C(C)C[C@@H](O)CC2(C)C)C(C)(C)C[C@H](O)C1	6	·	·	·	·
COc1ccc(CNC(=O)CCn2c(=O)c3cccn3c3ccc(F)cc32)cc1OC	-8	-4	·	20	-43*
CNc1snc(C)c1C(=O)OC(C)C(=O)Nc1ccccc1 (stereo not given)	0	-6	6	9	-32*
CCC(CC)C(=O)N1c2ccccc2C(C)(c2ccccc2)CC1(C)C (stereo not given)	4	3	·	0	2
Cc1cc2n(n1)CCCN2C(=O)Nc1cccc(C)c1C	-1	1	·	2	3
O=c1cc(-c2ccc(O)cc2)oc2cc(O)c(C3OC(CO)C(O)C(O)C3O)c(O)c12 (stereo not given)	-26	1	-64*	-2	5
CCCCCn1nc(C(=O)N2CCc3ccccc32)c2ccccc2c1=O	-1	-4	28	1	-51*
C=C(C)CCC(C)N1CCC(n2nccc2NC(=O)CCCc2ccccc2)CC1 (stereo not given)	5	-4	-60*	4	29
Cc1cccc(C)c1NC(=O)c1cccc2c1C(=O)N(C1CCCCC1)C2	10	10	-11	4	29
CCn1ncc(C2=NOC(C(=O)Nc3cccc(C(C)=O)c3)C2)c1C (stereo not given)	5	-3	11	12	-32*
Cc1ccc(Nc2nc(-c3ccncc3)nc3ccccc23)cc1	16	-5	7	-1	-2
COc1ccc(Cl)c(-c2cc(C(=O)Nc3ccc(F)cc3)[nH]n2)c1	-20	·	-52*	·	·
O=[N+]([O-])c1cccc(-c2c(-c3ccccc3)ncc3ccc(F)cc23)c1	6	-6	-13	3	·
OC(COc1ccc(F)cc1Cl)CN1CCC(Cc2ccccc2)CC1 (stereo not given)	-20	-7	-79*	61*	-72*
SMILES	DRD3 agonist	D1 PAM	DRD3 antagonist	D1 ag	D1 antagonist
OCCC1CN(C2CCN(c3ccccc3F)CC2)CCN1Cc1ccccc1 (stereo not given)	-20	-3	-103*	2	1
CC(C)Nc1ncnc2c1ncn2[C@H]1CN(Cc2ccc3c(c2)OCO3)C[C@@H](CO)O1	2	·	26	·	·
C=CCOc1ccccc1CN1CCC(Oc2cc(C(=O)NC3CC3)ccc2OC)CC1	-5	-9	-4	1	-74*
COc1ccnc(Oc2ccc(Cl)cc2)c1C#N	4	-7	3	0	-35*
CC(C)(C)C1CCC(OCC(O)CN2CCN(Cc3ccccc3)CC2)CC1 (stereo not given)	-7	6	?	8	-2
COCCN1C(=O)c2ccccc2C(C(=O)NCCN(C)C)C1c1ccc(F)cc1 (stereo not given)	-11	1	-63*	4	-1
COc1cccc(NC(=O)N2CCC(n3nnc4ccccc43)CC2)c1	-7	-4	6	20	-47*
COc1ccccc1N1CCN(CCCCN2C(=O)C3CCCCN3C2=O)CC1 (stereo not given)	-35	4	-77*	1	-26
Cc1ccc(S(=O)(=O)N2CCN(C(C)C(=O)NCC(C)c3ccccc3)CC2)cc1 (stereo not given)	6	·	4	·	·
Cc1cccc(CSCc2ccc(C(=O)NCCc3ccccc3)o2)c1	-7	-2	·	11	-79*
CC/C(=N/Nc1ccccc1)c1cnnc(-c2ccccc2)n1	10	-4	-8	-3	-12
CCN=C1S/C(=C\c2ccc(N3CCOCC3)cc2C)C(=O)N1CC	9	4	15	0	9
Cc1cc(C)cc(NC(=O)CSc2oc(-c3ccco3)nc2S(=O)(=O)c2ccc(Cl)cc2)c1	-12	2	·	11	-12
Cc1ccc(NS(=O)(=O)c2ccc(NC(=O)N3CCCC3)cc2)cc1C	3	-2	·	5	-11
CC(=O)NC(CC(=O)OCC(=O)N1CCN(S(=O)(=O)c2ccc(Cl)cc2)CC1)c1ccccc1 (stereo not given)	5	-1	-11	0	5
Cc1nn(-c2ccc(N3CCOCC3)nn2)c(C)c1CCC(=O)Nc1ccc(F)cc1F	75*	1	·	8	-17
CC(NC(=O)Nc1ccc(F)cc1F)c1ccncc1 (stereo not given)	0	5	-2	-1	3
CCCCC(CC)CNC(=O)c1ccc(Cn2c(=O)[nH]c3cc(OC)c(OC)cc3c2=O)cc1 (stereo not given)	5	0	·	4	-7
COc1ccc2[nH]c(=O)c(CN(Cc3ccco3)Cc3nnnn3Cc3ccccc3)cc2c1	-1	-1	32	0	6
O=C(NCc1ccc(Cl)cc1)c1cccc(NC(=O)c2ccccc2)c1	-2	-5	-9	3	-34*
Cc1ccc(CNC(=O)c2cc3c(=O)n(Cc4cccnc4)ccc3nc2C)cc1	7	-4	·	1	4
CC(C)N=c1c([N+](=O)[O-])nn(C)n1O	4	-4	-1	2	-58*
COC(=O)[C@H]1[C@@H](C)N(Cc2ccccc2)C(=O)N[C@H]1c1ccccc1	3	·	-55*	·	·
CCOC(=O)c1cnc2c(Cl)c(Cl)ccc2c1N1CCN(C)CC1	-1	2	-12	3	-7

Screening results: PubChem, National Center for Advancing Translational Sciences (NCATS)
